# RGS12 GoLoco inh = blocks human Gai1 binding to RGS12 GoLoco peptide, red readout; P63096; Gai1:RGS12 GoLoco peptide FP, rhodamine, 10 min; Potency, µM (series often up to 61.6 µM), inactives show top-dose activity, negative = inhibition, most hits filed as inhibitors; 230,000 compounds, 0.44% hits; AID 880; active = well fitted inhibition curve with a large enough effect, not every such curve was filed as active; inactive = no such curve, though single readings can be large or run the other way; note: nearly all actives have a fitted effect of over 30% in size
# TRb SRC2 PPI = inhibitors of human thyroid hormone receptor beta-SRC2 interaction. TRbeta-SRC2 peptide binding, fluorescence polarization; receptor liganded with 1 µM T3. Potency, µM (titrated, usually from 106 µM), for the others: at the top dose activity change, negative = inhibition, hits mostly inhibitors. 280,000 compounds, 0.065% hits. AID 1469;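 note: plate controls were bound peptide for no effect and peptide without receptor for full effect; nearly all actives have a fitted effect of over 50% in size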
#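 TRb LBD 0.6 uM + Texas Red SRC2 peptide 20 nM, 1 uM T3, Tris buffer w/ 5% DMSO; compound pinned, 5 h RT; FP read ex 555/em 632; normalized to unbound and bound controls.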
# KAT2A inh = GCN5L2 (KAT2A) acetyltransferase inhibition | GCN5L2 HAT assay, ThioGlo1 CoA-SH fluorescence | Potency, µM (top dose mostly 58.9 µM), inactives show top-dose activity change, negative = inhibition, most hits filed as inhibitors | 390,000 compounds, 0.21% hits | Q92830
#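 qHTS, 1536-well. 20nM enzyme, pH 7.5 HEPES/EDTA/Tween-20 buffer; 15 min compound preinc., RT. Start: 75uM H3(1-25), 70uM AcCoA, 50uM ThioGlo1. Read Ex340/Em540 at t=0 (autofluorescence flag) and t=20 min.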
# VDR inhibitor = blocks the human vitamin D receptor. VDR-SRC2-3 peptide fluorescence polarization, 2 h. Potency, µM, inactives show max response, negative = inhibition, usual class: inhibitors. 400,000 compounds, 0.93% hits
# Target sequence (P11473 whole entry, looked up): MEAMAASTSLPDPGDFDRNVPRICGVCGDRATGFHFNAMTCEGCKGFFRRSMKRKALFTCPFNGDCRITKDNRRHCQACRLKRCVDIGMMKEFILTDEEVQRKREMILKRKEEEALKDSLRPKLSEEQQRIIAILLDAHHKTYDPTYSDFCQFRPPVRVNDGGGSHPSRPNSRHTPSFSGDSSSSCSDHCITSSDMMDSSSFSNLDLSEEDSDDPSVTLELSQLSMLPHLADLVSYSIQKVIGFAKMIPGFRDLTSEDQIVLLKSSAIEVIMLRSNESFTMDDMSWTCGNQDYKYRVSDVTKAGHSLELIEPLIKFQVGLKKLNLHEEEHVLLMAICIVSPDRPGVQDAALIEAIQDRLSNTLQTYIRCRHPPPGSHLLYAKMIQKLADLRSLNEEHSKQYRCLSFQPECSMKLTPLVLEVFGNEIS
#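 VDR–SRC2-3 interaction, FP format. Cmpds 23 nl via pintool, brief spin, 2 h ambient incubation.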
# TR SRC2 fluor cs = counter-screen for TRb-SRC2 inhibitors: fluorescence interference | TRb/SRC2 Texas Red total fluorescence interference | Potency, µM (series often up to 106 µM), without a hit: top-dose fluorescence change, negative = quenching | 280,000 compounds, 0.29% hits | AID 1479; active = well fitted curve in either direction with a large enough effect; inconclusive = small, poorly fitted or top-dose-only effect
#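 Human TRβ ligand-binding domain (0.6 uM) and Texas Red SRC2 peptide (20 nM) in Tris buffer with 1 uM T3 and 5% DMSO were incubated with pinned compound for 5 hr at ambient temperature. Total fluorescence was computed as S + 2P (555/632 nm).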
# Starred values were filed as active, the others as inactive; ? = inconclusive; · = no result shown; [ ] = dose if it differs, or a comment. In the library only some 1.2% were active in any assay of this set; here they are far more common. Unless noted, calls come from the whole dose curve; as a rule, active = well fitted curve in the direction sought with a large enough effect; inconclusive = small, poorly fitted or top-dose-only effect, or another doubt; inactive = no such curve, though single readings can be large; an effect the other way counts as inactive or inconclusive. Unless noted, % is set by controls: 0 for no effect and ±100 for the full control effect; potency is the fitted concentration of half-maximal effect.
SMILES,RGS12 GoLoco inh,TRb SRC2 PPI,KAT2A inh,VDR inhibitor,TR SRC2 fluor cs
CCOc1cc(/C=C2/C(=O)N(c3ccccc3)N=C2C)ccc1OC(=O)c1ccco1,11%,?,-19%,?,0%
O=c1[nH]c(=S)[nH]c2c1C(c1ccc(Br)cc1)c1c([nH]c(=S)[nH]c1=O)O2,·,·,14µM*,89µM*,·
Cc1ccc(NC(=O)CSc2ccc(C(N)=O)cc2[N+](=O)[O-])cc1,6%,11%,1%,-19%,-3%
CN1CC(O)C2=CC(=O)C(=O)C=C21 (configuration not stated),3.5µM*,-24%,14µM*,11µM*,?
CCOc1ccc(-c2nc(=S)[nH][nH]2)cc1,-5%,-15%,-8%,-9%,-2%
O=S(=O)(c1ccccc1Br)N1CCN(c2nc(-c3ccccc3)nc3ccccc23)CC1,·,·,·,-4%,·
CCOc1cc(/C=C2\C(=O)N(c3ccc(C(N)=O)cc3)N=C2C)ccc1OC(=O)c1cccs1,3%,?,0%,50µM*,-26%
CNc1nc(=O)n(C2CCC(O)CC2)c(=O)n1C (configuration not stated),·,2%[201 µM],·,·,-1%[201 µM]
CC(C)CC(=O)n1sc(NC(=O)c2ccccc2)nc1=O,0%,-10%,-6%,45µM*,0%
CC1=CC(=C(c2ccc(N)cc2)c2ccc(N)cc2)C=CC1=N,·,·,-15%,?,·
COCCN=C1Sc2nc3c(C)cccc3cc2CN1Cc1ccco1,22%,-4%,21%,89µM*,-2%
CC(C)N1C(=O)/C(=C/c2nc3ccccc3c(=O)n2-c2ccccc2)c2ccccc21,3%,0%,-5%,71µM*,0%
O=C(NCc1ccccc1)C1CCN(C(=O)c2cnn(-c3ccccc3)c2-n2cccc2)CC1,·,-9%,-5%,3%,32µM*[quencher]
CCCCCCCCCCCCO,·,4%[201 µM],·,·,-3%[201 µM]
O=c1c(C(c2ccc(O)cc2)c2c(O)nc3n(c2=O)CCCS3)c(O)nc2n1CCCS2,-15%,8%,-10%,50µM*,1%
Cc1ccc(C2(C)NC(=O)N(CC(=O)NCCC3=CCCCC3)C2=O)cc1 (configuration not stated),17%,-4%,-1%,6%,1%
Nc1ccc(S(=O)(=O)NCc2nccs2)cc1,4%[14.2 µM],·,·,·,·
CCN(CC)c1ccc(C=Nc2ccc(C)cc2C)c(O)c1,36%,-5%,-7%,2%,-1%
CCCCCCCCCCCCCCC1CO1 (configuration not stated),10%,9%[201 µM],·,·,2%[201 µM]
Cc1c(Cc2ccc3c(c2)OCO3)sc(NC(=O)C2CC2)c1C(N)=O,-26%,-1%,-8%,50µM*,-1%
COc1cccc(/C=C2/C(=O)NN(c3ccccc3)C2=O)c1,·,·,-7%,?,·
C[N+]1=C2CCCCCN2C(O)(c2ccccc2)C1 (configuration not stated),14µM*,-4%,-2%,-25%,-4%
Cc1nc(-n2nc(C)c(Cc3ccc(Cl)cc3)c2C)sc1C(=O)N1CCCCC1C (configuration not stated),·,-22%,-9%,11%,17783µM*[quencher]
CCOC(=O)Cc1nnc(NC(=O)c2ccccc2OCC)s1,0%,5%,1%,20%,-1%
CC#CC(=O)Nc1cc2c(Nc3ccc(F)c(Cl)c3)ncnc2cn1,·,7%,-22%,2%,3%
SMILES,RGS12 GoLoco inh,TRb SRC2 PPI,KAT2A inh,VDR inhibitor,TR SRC2 fluor cs
Nc1ncnc2c1ncn2[C@H]1O[C@@H](C(=O)O)[C@@H](O)[C@H]1O,4%[14.2 µM],·,·,·,·
S=c1[nH]c2ccc(Cl)cc2[nH]1,-20%,6%,-23%,?,-2%
COc1cc(/C=C2/C(=O)NN(c3ccc(C)c(Cl)c3)C2=O)cc([N+](=O)[O-])c1O,·,·,-22%,?,·
O=C(Nc1nccs1)C(Br)C(Br)c1ccccc1 (configuration not stated),·,·,-16%,28µM*,·
COc1cc(C(=O)NS(=O)(=O)c2ccccc2C)ccc1Cc1cn(C)c2ccc(NC(=O)OC3CCCC3)cc12,5%,7%,7.1µM*,50µM*,-9%
COc1ccc(N2CCN(C(CNC(=O)C(=O)NCc3cccnc3)c3cccnc3)CC2)cc1 (configuration not stated),·,-20%,3%,6%,56µM*[quencher]
Cc1ccccc1-c1cncnc1NCc1cccnc1,0%,·,-29%,50µM*,·
